Screening data as filed in PubChem.
DT40 TDP1 CPT – growth inhibition of DT40 Tdp1-/-;hTDP1 cells with camptothecin (screen for TDP1 inhibitors) | hit rate 12% among 420,000 | chicken DT40 Tdp1-/-;hTDP1 cells + 20 nM CPT, ATP luminescence, 48 h | Potency, µM (top dose mostly 46.2 µM), usual class: inhibitors; note: nearly all actives have a fitted effect of over 55% in size
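Cell growth measured by CellTiter-Glo luminescence after a minimum 48 h, 37 C compound exposure with 20 nM CPT in Tdp1-knockout DT40 cells stably expressing hTDP1, seeded 400/well; qHTS titration format.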
IL-1B inflam inh – blocks inflammasome-driven IL-1 beta release. AID 743279. activity change, % at 57.5 µM. hit rate 4.7% among 360,000. THP-1 LPS/ATP IL-1B secretion, AlphaLISA, 16 h; active compounds read low; in the data active = activity change below about -50%; inconclusive = mostly about -30% to -49%
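Secreted IL-1B measured by AlphaLISA bead assay after 16 h compound exposure of THP-1 cells; compounds (final up to 57.5 uM) added 1 h before LPS (250 ng/mL) and ATP (1.25 mM) stimulation; lower signal means less secretion.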
HT1080NT lethal – kills 2HG-producing HT-1080-NT fibrosarcoma cells; AID 686970; Potency, µM (top dose mostly 46.1 µM), most hits filed as cytotoxic; hit rate 1.6% among 360,000; HT-1080-NT fibrosarcoma viability, CellTiter-Glo ATP luminescence, 48 h;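 note: NT is the 2HG producing partner of a matched IDH1 knockdown line; nearly all actives have a fitted effect of over 55% in size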
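750 cells/well, RPMI + 5% FBS; 2 h settle, compound pin-transfer, 48 h at 37 degrees C. CellTiter-Glo 10 min RT, luminescence. Normalized to DMSO and media-only wells.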
TDP1 cell noCPT – qHTS for Inhibitors of human tyrosyl-DNA phosphodiesterase 1 (TDP1): qHTS in cells in absence of CPT; AID 686978, 2013; Potency, µM (titrated, usually from 46.2 µM), most hits filed as inhibitors; hit rate 15% among 420,000; DT40 Tdp1-/- hTDP1 cells, no CPT, ATP luminescence, 48 h; note: nearly all actives have a fitted effect of over 55% in size
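Growth kinetics read by CellTiter-Glo luminescence after ≥48 hr at 37 °C. Cells: DT40 Tdp1-/- stably carrying human TDP1, 400 per well, compound exposure in the absence of CPT (DMSO vehicle).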
HT1080 IDH1KD tx – toxicity to HT-1080 IDH1 knockdown cells (counter line) | Potency, µM (doses to about 46.1 µM), usual class: cytotoxic | AID 686971 | hit rate 2% among 360,000 | HT-1080 IDH1 knockdown viability, ATP luminescence, 48 h
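IDH1KD HT-1080 cells, 750/well, RPMI + 5% FBS; compound pinned after 2 h settling; 48 h, 37 °C; CellTiter-Glo luminescence; % activity normalised to DMSO and no-cell wells; curves fitted, classed by r2 and efficacy.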
Large screens that a line does not name were inactive. An excerpt weighted towards active compounds, which were near 19% of everything screened. Unless noted, calls come from the whole dose curve; as a rule, active = well fitted curve in the direction sought with a large enough effect; inconclusive = small, poorly fitted or top-dose-only effect, or another doubt; inactive = no such curve, though single readings can be large; an effect the other way counts as inactive or inconclusive.

Cc1cc2c(cc1C)C(c1cccc([N+](=O)[O-])c1)CC(=O)N2 (stereo not drawn)	DT40 TDP1 CPT 23µM, HT1080NT lethal inconclusive, TDP1 cell noCPT 18µM, HT1080 IDH1KD tx inconclusive
CCC1(C)Cc2ccccc2-c2nc(NCCO)n(-c3ccccc3)c(=O)c21 (stereo not drawn)	DT40 TDP1 CPT 4.11µM, TDP1 cell noCPT 4.61µM
COc1ccccc1C(=O)NCCn1cc(SCC(=O)Nc2cc(C)on2)c2ccccc21	IL-1B inflam inh inconclusive, TDP1 cell noCPT inconclusive
CCOc1cccc(C(=O)N(Cc2ccc(N(C)C)cc2)CC2CCCO2)c1 (stereo not drawn)	DT40 TDP1 CPT 15µM, TDP1 cell noCPT 16µM (no result: IL-1B inflam inh, HT1080NT lethal, HT1080 IDH1KD tx)
COc1ccc(OC)c(/C=N/N2CCN(c3ccc(Cl)cc3)CC2)c1	DT40 TDP1 CPT inconclusive, TDP1 cell noCPT inconclusive
CCNc1nc(NC(C)C)nc(Oc2ccc(/C=N/O)cc2)n1	none
COc1cc(OC)c(OC)cc1/C=N/NC(=O)c1cc(-c2cccn2C)n[nH]1	none
CCc1cc(CNC(=O)c2ccc3nc(Cc4ccc(OC)c(OC)c4)oc3c2)on1	DT40 TDP1 CPT 23.1µM, TDP1 cell noCPT inconclusive
CC(=O)N1c2c(cc(Br)cc2S(=O)(=O)Nc2ccc(OC(F)(F)F)cc2)CC1C (stereo not drawn)	DT40 TDP1 CPT 18µM, TDP1 cell noCPT 15µM (no result: IL-1B inflam inh, HT1080NT lethal, HT1080 IDH1KD tx)
CN(C(=S)NC(=O)Cc1ccccc1)c1ccccc1	DT40 TDP1 CPT inconclusive, IL-1B inflam inh -60.5, HT1080NT lethal inconclusive, TDP1 cell noCPT inconclusive, HT1080 IDH1KD tx 18.4µM
CSCCC(c1nc2ccccc2[nH]1)n1c(=O)c(-c2cccnc2)nc2ccccc21 (stereo not drawn)	IL-1B inflam inh inconclusive
Cc1ccc(CNC(=O)CCCCn2c(=O)c3ccccc3n(Cc3ccc(Cl)cc3)c2=O)cc1	TDP1 cell noCPT inconclusive (no result: IL-1B inflam inh, HT1080NT lethal, HT1080 IDH1KD tx)
Cc1ccc(C(=O)N/C(=C\c2ccc(Br)cc2)c2nc(=S)[nH][nH]2)cc1	DT40 TDP1 CPT inconclusive, IL-1B inflam inh -78.9, HT1080NT lethal inconclusive, TDP1 cell noCPT inconclusive, HT1080 IDH1KD tx inconclusive
CCOc1ccccc1C(=O)NCC(c1cccs1)S(=O)(=O)c1ccc(F)c(C)c1 (stereo not drawn)	none (no result: IL-1B inflam inh, HT1080NT lethal, HT1080 IDH1KD tx)
COc1ccc(OC)c(C(Cc2ccnc3ccccc23)Cc2ccnc3ccccc23)c1	DT40 TDP1 CPT 13µM, TDP1 cell noCPT 13µM (no result: IL-1B inflam inh, HT1080NT lethal, HT1080 IDH1KD tx)
Cc1nnc(SCC2=C(C(=O)O)N3C(=O)C(NC(=O)c4cccc(F)c4F)C3SC2)s1 (stereo not drawn)	none
CCOC(=O)c1cnc(SC)nc1NCCOC	none
CCOC(=O)N1CCN(C(=O)CSc2ccc3nnc(-c4cccnc4)n3n2)CC1	DT40 TDP1 CPT inconclusive, TDP1 cell noCPT 18µM
COc1ccc(C(=O)N(Cc2ccc(N(C)C)cc2)CC2CCCO2)cc1 (stereo not drawn)	DT40 TDP1 CPT inconclusive (no result: IL-1B inflam inh, HT1080NT lethal, HT1080 IDH1KD tx)
Clc1ccc(-c2nc3c4ccccc4ccn3c2Cc2ccsc2)cc1	DT40 TDP1 CPT 10µM, TDP1 cell noCPT 10µM
Cc1cccc(C)c1NC(=O)C1CCCN(S(=O)(=O)c2c(C)noc2/C=C/N(C)C)C1 (stereo not drawn)	DT40 TDP1 CPT 16µM, TDP1 cell noCPT inconclusive (no result: IL-1B inflam inh, HT1080NT lethal, HT1080 IDH1KD tx)
Cn1c(N)c(C(C[N+](=O)[O-])c2ccccc2Cl)c(=O)n(C)c1=O (stereo not drawn)	DT40 TDP1 CPT 4.1µM, TDP1 cell noCPT 4.6µM
Cc1c(NC(=O)OCCSc2nc(N(C)C)nc(N(C)C)n2)sc(=S)n1C	none
COCCNC(=O)Cn1ccc2cc(S(=O)(=O)N3CCCCC3)ccc21	none
COc1ccccc1CC(=O)Nc1cc2oc3ccccc3c2cc1OC	DT40 TDP1 CPT 26µM, HT1080NT lethal inconclusive, TDP1 cell noCPT 16µM, HT1080 IDH1KD tx inconclusive
CCc1nnc(NC(=O)CCC(=O)N2CCN(Cc3ccc(OC)c(F)c3)CC2)s1	DT40 TDP1 CPT inconclusive
C=C1CCC(OC(C)=O)/C(C)=C/CC2[C@H]1CC2(C)C (stereo partly drawn)	none (no result: IL-1B inflam inh, HT1080NT lethal, HT1080 IDH1KD tx)
O=C(COc1ccccc1Cl)NCC(c1cccs1)N1CCOCC1 (stereo not drawn)	DT40 TDP1 CPT inconclusive, TDP1 cell noCPT inconclusive
CC1(C)Cc2c(C#N)c(NCCN3CCOCC3)nc(-c3ccco3)c2CO1	TDP1 cell noCPT inconclusive
Cc1ccc(C)c(CSc2nnc3[nH]c(=O)cc(-c4ccccc4)n23)c1	none (no result: IL-1B inflam inh, HT1080NT lethal, HT1080 IDH1KD tx)
Cc1ccc(NC2=CC(=O)CC(c3ccc(Cl)cc3)C2)cc1 (stereo not drawn)	DT40 TDP1 CPT inconclusive, TDP1 cell noCPT 12µM
CCCCN1C(=O)C(O)(CC(=O)c2ccc(C(C)(C)C)cc2)c2ccccc21 (stereo not drawn)	DT40 TDP1 CPT 21µM, TDP1 cell noCPT 15µM (no result: IL-1B inflam inh, HT1080NT lethal, HT1080 IDH1KD tx)
CCOC(=O)[C@]12CCCC=C1N(Cc1cccc3ccccc13)C(=O)[C@H](CC(=O)NCC1CCCCC1)C2	DT40 TDP1 CPT inconclusive, TDP1 cell noCPT 23.1µM
O=C(NC1CCCC1)C1CCCN(S(=O)(=O)c2cccc3cccnc23)C1 (stereo not drawn)	DT40 TDP1 CPT inconclusive
O=c1ccn(Cc2ccccc2)c(SCc2ccccc2)n1	TDP1 cell noCPT inconclusive
COc1ccc(S(=O)(=O)N(Cc2ccccc2)Cc2nc(-c3ccccc3)no2)cc1	DT40 TDP1 CPT 15µM, TDP1 cell noCPT 18µM
CCOC1=C2CN(S(=O)(=O)c3ccc(C)cc3)[C@H](c3cccc4ccccc34)C[C@H]2C(C#N)(C#N)C(C#N)(C#N)C1	DT40 TDP1 CPT 4.1µM, HT1080NT lethal inconclusive, TDP1 cell noCPT 5.8µM, HT1080 IDH1KD tx inconclusive
N#CCc1nn2c(-c3ccccc3)ccnc2c1C#N	DT40 TDP1 CPT inconclusive
COc1ccc(-c2onc(C)c2-c2cnn(-c3ccccc3)c2)c(O)c1	DT40 TDP1 CPT inconclusive, TDP1 cell noCPT 21µM, HT1080 IDH1KD tx inconclusive
COc1cc(C2c3c(-c4cc(C)cc(C)c4O)n[nH]c3C(=O)N2CCCO)cc(OC)c1OC (stereo not drawn)	IL-1B inflam inh inconclusive
COc1cc(/C=C2/NC(=O)N(Cc3ccccc3F)C2=O)ccc1O	DT40 TDP1 CPT inconclusive, IL-1B inflam inh inconclusive, TDP1 cell noCPT inconclusive
Cc1csc(NC(=O)c2cccs2)n1	HT1080 IDH1KD tx inconclusive
Cc1c(CNC(=O)c2c([N+](=O)[O-])cnn2C)cnn1C	none
Cc1ccc(NC(=O)Nc2ccc3c(c2)OCO3)cc1F	IL-1B inflam inh inconclusive, HT1080NT lethal inconclusive
COC(=O)c1cc(OC)c(OC)cc1NCC(=O)Nc1ccc(OC)c(OC)c1	DT40 TDP1 CPT 21µM, TDP1 cell noCPT 13µM
NC(COCc1ccccc1)c1csc(Nc2cc(Oc3ccccc3)ncn2)n1 (stereo not drawn)	DT40 TDP1 CPT inconclusive, IL-1B inflam inh -78.8, HT1080NT lethal 23.1µM, TDP1 cell noCPT 25.9µM, HT1080 IDH1KD tx inconclusive
Cc1ccc(C(=O)Nc2ccc(S(=O)(=O)Nc3cnc4ccccc4n3)cc2)cc1	none
CC1=C(C(=O)OCc2ccccc2)C(c2ccc(C)cc2)NC(=O)N1 (stereo not drawn)	TDP1 cell noCPT inconclusive
Cc1cccc2c1-c1sc(C(=O)N3CCN(c4ccccc4)CC3)cc1CO2	DT40 TDP1 CPT 8.2µM, TDP1 cell noCPT 16µM (no result: IL-1B inflam inh, HT1080NT lethal, HT1080 IDH1KD tx)
Cc1ccc(-c2nc(S(=O)(=O)c3ccc(F)cc3)c(N3CCN(c4ccccc4)CC3)o2)cc1	DT40 TDP1 CPT inconclusive (no result: IL-1B inflam inh, HT1080NT lethal, HT1080 IDH1KD tx)
Cc1cccc(NC(=O)c2cc(-c3ccco3)nc3ccccc23)n1	DT40 TDP1 CPT 21µM, TDP1 cell noCPT 18µM
O=C(Nc1ccccc1NC(=O)NC1CCCCC1)NC1CCCCC1	DT40 TDP1 CPT inconclusive, IL-1B inflam inh -69, TDP1 cell noCPT inconclusive
COCCn1c(SCC(=O)Nc2ccc(OC)c(S(N)(=O)=O)c2)nc2ccccc21	DT40 TDP1 CPT 16.4µM, TDP1 cell noCPT inconclusive
C=C1CCN([C@@H](Cc2ccccc2)C(=O)NCc2ccccc2)S(=O)(=O)c2ccccc21	TDP1 cell noCPT inconclusive
N#Cc1nccnc1N1CCN(C(=O)Nc2ccccc2)CC1	none
COc1ccc(OC)c(CCNC(=O)c2cc3c(=O)n(C)c4ccccc4c3n2C)c1	DT40 TDP1 CPT inconclusive, TDP1 cell noCPT 23µM (no result: IL-1B inflam inh, HT1080NT lethal, HT1080 IDH1KD tx)
